Species on record: Homo sapiens
Assay: Quantitative High-Throughput Screen for Compounds Blocking the Interaction Between CBF-beta and RUNX1 for the Treatment of Acute Myeloid Leukemia: Summary. [Related pubchem assays (depositor defined):AID1477, AID504370, AID504374, AID504375]; call rule not given here
Format: functional
In the case of O=C(O)CCCC[C@@H]1SC[C@H]2NC(=O)N[C@@H]12, the Potency is reported as 12600 nM (active).
CCCCn1c(NS(=O)(=O)c2ccccc2)c(C(=O)OCC)c2nc3ccccc3nc21 was tested, and the Potency was 112 nM (active).
With O=C(O)CCCC[C@@H]1SC[C@@H]2NC(=O)N[C@@H]21 the Potency was 1780 nM (active).
In the case of CC1CC(NC(=O)C2C3CCC(O3)C2C(=O)O)CC(C)(C)C1 (centres undefined), the Potency is reported as 112 nM (active).

— ChEMBL document CHEMBL1201862, “PubChem BioAssay data set” (2004)
